The text below walks through data of PubChem BioAssay (NCATS).

“And” between values parts separate entries of the source, which are not always exact repeats. Identical values can stand only once. Results filed as inconclusive are left out. Unmarked numbers belong to inactive results. The source made the active and inactive calls. Calls follow the shape of the dose curve; as a rule, active = well fitted curve in the direction sought with a large enough effect; inconclusive = small, poorly fitted or top-dose-only effect, or another doubt; inactive = no such curve, though single readings can be large; an effect the other way counts as inactive or inconclusive.

Assay [1] has as its system CRL-7250. Kind of assay: Cytotoxic Profiling of Annotated Libraries Using Quantitative High-Throughput Screening (AID 1296008). Also: nearly all actives have a fitted effect of over 60% in size. Also: potency is read from the fitted curve at half-maximal effect. As to max response: % is scaled to controls: 0 for no effect and ±100 for the full control effect. To be noted: Five cell lines viability, CellTiter-Glo ATP luminescence, 48-72 h; max response: active compounds read low. The essentials: (§1)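 Cytotoxicity was measured as CellTiter-Glo ATP luminescence, read after 10 min at room temperature. Compound treatment of the cells lasted 48 or 72 hr at 37 degrees Celsius in a qHTS format.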
In general terms: Cellular ATP, detected with luciferase, serves as a proxy for viable cell number.

For assay [2], the system named is HEK293. The description is as above. To be noted: Five cell lines viability, CellTiter-Glo ATP luminescence, 48-72 h; max response: active compounds read low. Summed up: as §1
Assay [3] relates to HaCat. The description is as above. To be noted: Five cell lines viability, CellTiter-Glo ATP luminescence, 48-72 h; max response: active compounds read low. The essentials: as §1
Assay [4] concerns KB-3-1. Described as above. To be noted: Five cell lines viability, CellTiter-Glo ATP luminescence, 48-72 h; max response: active compounds read low. Summed up:
as §1

Assay [5] relates to NIH3T3. The assay is described as above. To be noted: Five cell lines viability, CellTiter-Glo ATP luminescence, 48-72 h; max response: active compounds read low. The essentials: as §1
For assay [6], the system named is UISO. Nature of the assay: qHTS assay to identify novel small-molecules to repurpose for Merkel cell carcinoma treatment (AID 1296009). Also: nearly all actives have a fitted effect of over 60% in size. Also: potency is read from the fitted curve at half-maximal effect. To be noted: MCC and control cell lines, CellTiter-Glo viability, 72 h; series mostly up to 46 µM. Summed up: (§2)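 Cell viability, measured as CellTiter-Glo luminescence, was normalized between DMSO and no-cell wells. The cells had been exposed to 8- or 11-point compound dilutions for 72 hr at 37 degree celsius.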
Background: qHTS replaces the single test concentration by a dilution series.

Assay [7] relates to HeLa. Nature of the assay: Primary qHTS to identify gynecologic anti-cancer compounds using libraries of approved drugs and bioactive compounds (AID 1345084). Also: % is scaled to controls: 0 for no effect and ±100 for the full control effect; nearly all actives have a fitted effect of over 55% in size. To be noted: Gynecologic cancer cell panel viability, ATPlite luminescence, 48 h; series mostly up to 57.5 µM. Summed up: (§3)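 Cells, 1,000 per well, were allowed to settle for 16 h at 37 C before compound addition. Five concentrations were tested for 48 h, and viability was read by ATPlite luminescence after 15 min at room temperature.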

Assay [8] relates to MCC-13. Kind of assay: qHTS assay to identify novel small-molecules to repurpose for Merkel cell carcinoma treatment (AID 1296009). Also: nearly all actives have a fitted effect of over 60% in size. Also: potency is read from the fitted curve at half-maximal effect. To be noted: MCC and control cell lines, CellTiter-Glo viability, 72 h; series mostly up to 46 µM. The essentials:
as §2

Assay [9] relates to MCC-26. Described as above. To be noted: MCC and control cell lines, CellTiter-Glo viability, 72 h; series mostly up to 46 µM. The essentials: as §2
Assay [10] deals with MKL-1. The assay is described as above. To be noted: MCC and control cell lines, CellTiter-Glo viability, 72 h; series mostly up to 46 µM. The essentials: as §2
For assay [11], the system named is MKL-2. The description is as above. To be noted: MCC and control cell lines, CellTiter-Glo viability, 72 h; series mostly up to 46 µM. The essentials:
as §2

Assay [12] deals with WaGa. The description is as above. To be noted: MCC and control cell lines, CellTiter-Glo viability, 72 h; series mostly up to 46 µM. The essentials:
as §2

In assay [13] the test system is C33A. Kind of assay: Primary qHTS to identify gynecologic anti-cancer compounds using libraries of approved drugs and bioactive compounds (AID 1345084). Also: % is scaled to controls: 0 for no effect and ±100 for the full control effect; nearly all actives have a fitted effect of over 55% in size. To be noted: Gynecologic cancer cell panel viability, ATPlite luminescence, 48 h; series mostly up to 57.5 µM. Summed up:
as §3

The test system of assay [14] is CASKI. The description is as above. To be noted: Gynecologic cancer cell panel viability, ATPlite luminescence, 48 h; series mostly up to 57.5 µM. The essentials: as §3
Assay [15] relates to Es-2. The assay is described as above. To be noted: Gynecologic cancer cell panel viability, ATPlite luminescence, 48 h; series mostly up to 57.5 µM. The essentials: as §3
The subject of assay [16] is W2. Nature of the assay: qHTS profiling for inhibitors of Plasmodium falciparum proliferation (AID 504749). To be noted: P. falciparum in erythrocytes, SYBR Green DNA, 72 h; series mostly up to 28.7 µM. Summed up: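 SYBR Green fluorescence of parasite DNA, read after lysis and overnight dark incubation, measured growth over 72 h in erythrocyte culture at 0.3% parasitemia and 2.5% hematocrit. Data normalised to DMSO and 0.29 uM artemisinin, with plate-drift correction.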

For assay [17], the system named is NIH3T3. Nature of the assay: qHTS assay to identify novel small-molecules to repurpose for Merkel cell carcinoma treatment (AID 1296009). Also: nearly all actives have a fitted effect of over 60% in size. Also: potency is read from the fitted curve at half-maximal effect. To be noted: MCC and control cell lines, CellTiter-Glo viability, 72 h; series mostly up to 44.8 µM. The essentials: as §2
Assay [18] deals with HACAT. The assay is described as above. To be noted: MCC and control cell lines, CellTiter-Glo viability, 72 h; at 44.8 µM (top of the series) unless noted. The essentials:
as §2

With `CC1(C)CC(=O)c2c(C(F)(F)F)nn(-c3ccc(C(N)=O)c(NC4CCC(O)CC4)c3)c2C1` (configuration not stated), the Potency in assay [1] is 259 nM (active); in assay [2], 52.6 nM (active) and 58 nM (active); in assay [3], 132 nM (active) and 231 nM (active); in assay [4], 105 nM (active); in assay [5] it was 235 nM (active) and 184 nM (active); in assay [6], 166 nM (active). Further, the Potency result in assay [7] was “inactive”.

For the molecule `COc1ccc(-c2cc3nccn3c(Nc3ncccc3C(N)=O)n2)cc1OC`, the Potency in assay [1] is 2090 nM (active); in assay [2], 1.48 µM (active) and 5.8 µM (active). Moreover, the max response is -23.8% in assay [3] and -9.74% in [4]. In addition, the Potency result in assay [8], in [9], in assay [10], in assay [11], in assay [12] and in assay [13] was “inactive” in each case. Moreover, the Potency result in assay [14] and in assay [15] was “inactive” each time.

Regarding `O=C(O)c1nc(=O)[nH]c(=O)[nH]1`, the Potency result in [16], in assay [8], in assay [9], in assay [10], in assay [11] and in assay [6] was “inactive” in each case. Moreover, the Potency entry in [12] was “inactive”. Also, the max response in assay [1] was 1.07%; in assay [2], -17.5%; in [3], 1.83%; in assay [4], 13.7% and 2.52%; in [5] it was 0.163%.

For the molecule `OC[C@H]1O[C@@H](O[C@H]2[C@@H](O)[C@@](O)(CO)O[C@@H]2CO)[C@H](O)[C@@H](O)[C@@H]1O`, the max response in assay [1] was -0.0942%; in [2], -3.28%; in assay [3], 1.22%; in assay [4] it was -0.101%; in [5] it was 2.52%. Further, the Potency entry in assay [8], in [9], in [10], in [11], in assay [6] and in [12] was “inactive” throughout.

As to `O[C@@H](COc1cccc2ncccc12)CN1CCN(C2c3ccccc3[C@@H]3[C@H](c4ccccc42)C3(F)F)CC1` (some centres not stated), the molecule was classed as inactive in assay [1] and in assay [5]. Further, in assay [2], the Potency is 10.6 µM (active) and 18.4 µM (active). Moreover, the max response is -3.25% in assay [3] and 2.31% in [4]. For the same molecule, the Potency entry in [8], in assay [9], in assay [17], in assay [13], in assay [14] and in assay [15] was “inactive” each time. Also, the Potency entry in assay [7] is “inactive”.

Take `CC[C@H](C=C[C@@H](C)[C@H]1CC[C@H]2[C@@H]3CC=C4C[C@@H](O)CC[C@]4(C)[C@@H]3CC[C@]12C)C(C)C`: the max response is -16.3% in assay [1]; 3.5% in [2]; -3.88% in [3]; 2.61% in assay [4]; 3.97% in assay [5]. Further, the Potency result in assay [8], in [9], in [10], in assay [11], in assay [6] and in assay [12] was “inactive” throughout.

For `CCNC(=O)CCCC=CC[C@@H]1[C@H](C=CC(O)CCc2ccccc2)[C@@H](O)C[C@@H]1O` (some centres not stated), the max response is -10.2% in [1]; -24.5% in assay [2]; 4.63% in assay [3]; 9.82% in assay [4]; -1.84% in [5]. For the same molecule, the Potency entry in assay [8], in [9], in [10], in assay [6] and in assay [12] was “inactive” throughout.

`CSc1cccc(Nc2ncc3cc(-c4c(Cl)cccc4Cl)c(=O)n(C)c3n2)c1`: the Potency in assay [1] was 235 nM (active); in assay [2] it was 13.2 µM (active); in assay [5], 332 nM (active). In addition, the max response was -17.3% in assay [3] and 7.1% in assay [4]. Moreover, the Potency result in assay [8], in [10], in [11] and in assay [12] was “inactive” each time.

On to `CC(C)[C@H](O)C(=O)N[C@@H](C)C(=O)N[C@@H]1C(=O)N(C)CCc2ccccc21`, for which the max response was -12.5% in [1]; -11.6% in assay [2]; 1.12% in assay [3]; -11.2% in assay [4]; -3.15% in [5]. Also, the Potency result in [8], in [9], in assay [10], in assay [11], in assay [6] and in assay [12] was “inactive” throughout.

For the molecule `OC1CCC(Nc2ncc3nc(Nc4c(F)cc(F)cc4F)n([C@@H]4CCOC4)c3n2)CC1` (some centres not stated), the molecule was called inactive in assay [1] and in assay [5]. In addition, the max response in [2] is -2.09%; in [3], -6.12%; in assay [4] it was 8.34%. The Potency entry in assay [8], in assay [10], in assay [11], in assay [17], in [6] and in assay [12] was “inactive” throughout.

Consider `COc1ccc2ccc(=O)oc2c1CC=C(C)C`, for which the max response in assay [1] was -22%; in assay [2], -5%; in assay [3] it was -6.16%; in [5], -31.4%. Moreover, in [4], the call was inactive. For the same molecule, the Potency result in assay [8], in [9] and in assay [6] was “inactive” each time. The figures for the Potency in [10], in [11] and in [12] were 10500 nM (active), 11800 nM (active) and 5260 nM (active), respectively.

On to `O=c1[nH]c(=O)n([C@H]2C[C@@H](O)[C@@H](CO)O2)cc1I`, for which the max response was -2.59% in [1], -22.9% in assay [2], 1.35% in assay [3] and 3.2% in [5]. Also, in [4], the molecule was called inactive. Moreover, the Potency result in assay [8], in assay [9], in assay [10], in assay [11] and in assay [12] was “inactive” in each case.

As to `Cc1ccc(NC(=O)c2ccc(CN3CCN(C)CC3)cc2)cc1Nc1nc(-c2cccnc2)cs1`, the max response in assay [1] is -52.7%; in [3], -8.86%; in assay [4], -13.9%. The Potency in [2] is 8.33 µM (active). The Potency entry in [8], in assay [9] and in assay [10] was “inactive” in each case.

On to `COc1ccc(Cn2ccc3ccc(C(=O)NO)cc32)cc1`, for which the max response is -16.1% and -2.36% in assay [1]; -11.8% in [3]; 8.71% in [4]. Besides, the molecule was classed as inactive in assay [3], in [4] and in [18]. Besides, the Potency entry in assay [8], in assay [9], in assay [11], in [13], in assay [14] and in [15] was “inactive” throughout. In assay [7], the Potency result was “inactive”.
